# Assay results reported in PubChem BioAssay AID588342 (National Center for Advancing Translational Sciences (NCATS), 2011).
# The whole screen tested about 360,000 compounds, of which about 25,000 (6.9%) were called active. Not shown: some 9% with an inconclusive outcome. The call rests on the fitted dose curve; in most records, active means well fitted inhibition curve with a large enough effect; inconclusive means small, poorly fitted or top-dose-only effect; inactive means flat fitted curve, though single readings scatter. Shown is part of a subset that was picked to be rich in actives. Entries that show only a call come without a potency.
# Molecular target: Luciferin 4-monooxygenase (Photinus pyralis) (UniProt P08659)
# Sequence (P08659 whole entry, looked up): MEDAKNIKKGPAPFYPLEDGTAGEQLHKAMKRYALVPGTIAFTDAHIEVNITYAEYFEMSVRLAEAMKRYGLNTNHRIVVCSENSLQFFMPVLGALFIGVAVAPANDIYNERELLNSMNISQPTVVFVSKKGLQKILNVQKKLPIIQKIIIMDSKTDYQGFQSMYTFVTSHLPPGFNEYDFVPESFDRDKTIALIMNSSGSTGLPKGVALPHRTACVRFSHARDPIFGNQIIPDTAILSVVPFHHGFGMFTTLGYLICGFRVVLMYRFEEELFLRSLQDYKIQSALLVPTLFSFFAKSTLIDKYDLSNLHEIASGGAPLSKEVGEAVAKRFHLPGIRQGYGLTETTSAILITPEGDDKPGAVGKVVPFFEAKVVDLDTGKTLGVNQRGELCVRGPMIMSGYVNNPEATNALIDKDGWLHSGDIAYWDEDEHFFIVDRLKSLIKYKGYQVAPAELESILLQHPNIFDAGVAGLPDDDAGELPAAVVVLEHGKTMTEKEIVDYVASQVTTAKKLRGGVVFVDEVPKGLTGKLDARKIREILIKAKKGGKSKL
# Experiment: qHTS profiling assay for firefly luciferase inhibitor/activator using purifed enzyme and Km concentrations of substrates (counterscreen for miR-21 project); further: nearly all actives have a fitted effect of over 55% in size
# Conditions: purified FLuc, luminescence inhibition; series mostly up to 57.5 µM
# Outline: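 Biochemical qHTS of compounds, final roughly 60 µM downward over six points, against 10 nM purified firefly luciferase using Km concentrations of substrates (10 uM D-luciferin, 10 uM ATP) in Tris acetate pH 7.5 buffer; luminescence output.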
# Potency means the concentration at half of the fitted maximal effect.
row,Structure (SMILES),Potency
1,CN(CC(=O)Nc1ccc(F)c(F)c1F)C(=O)C1CC(=O)N(C2CCCC2)C1 (stereo not given),inactive
2,Cc1ccc2[nH]c(=O)c(CN(CC3COCCO3)C(=O)Nc3ccccc3C)cc2c1 (stereo not given),inactive
3,CC1=CC(=C(C#N)c2nc3ccccc3s2)C=C(C)N1c1ccc(F)cc1F,1.35 µM (active)
4,Cc1ccccc1C1=N/C(=C/c2cccnc2)C(=O)O1,8.49 µM (active)
5,CCCCOc1ccc(C(=O)Nc2cccc(-c3nc4ccccc4o3)c2C)cc1,inactive
6,CC1CCN(C(=S)c2ccc(-c3ccc(Cl)cc3Cl)o2)CC1,12 µM (active)
7,N=C1C(=O)OCC1c1ccccc1NC(=O)CN1CCCCC1 (stereo not given),inactive
8,CCSc1nnc(NC(=O)c2ccc(C)cc2)s1,2.69 µM (active)
9,FC(F)(F)c1cccc(NC(=S)Nc2cccc(Cl)c2)c1,inactive
10,O=C(c1ccccc1)c1ccc(C(=O)N2CCN(c3ccccc3)CC2)cc1,inactive
11,COC(=O)c1ccc(NC(=O)c2ccco2)cc1,15.1 µM (active)
12,COc1ccc2nc(/N=C(\N)NC(=O)Nc3ccccc3)nc(C)c2c1,26.9 µM (active)
13,Cc1ccc(S(=O)(=O)c2c(Nc3cccc(Cl)c3)sc(C(=O)c3ccc4c(c3)OCO4)c2N)cc1,inactive
14,Cc1ccc(NC2=C(c3ccc(C(F)(F)F)cc3)C(=O)c3ccccc32)cc1F,inactive
15,CCCC12CN3CC(C)(CN(C1)C3c1ccccc1Cl)C2=O (stereo not given),inactive
16,O=C(OCC#CCSc1nnc(-c2ccncc2)o1)c1sc2ccccc2c1Cl,inactive
17,COc1ccc(-c2onc(C)c2C)cc1S(=O)(=O)NCc1cccs1,inactive
18,Cc1ccccc1CC1(CO)CCCN(C(=O)c2cc(-c3ccccc3)no2)C1 (stereo not given),inactive
19,Cc1cc([N+](=O)[O-])c(-c2ccc(/C=N/n3cnnc3)o2)cc1Cl,inactive
20,O=C1c2ccccc2C(=O)N1CCC#Cc1ccc2cc(C3(O)CCCCC3)oc(=O)c2c1,inactive
21,O.O.O.O=S(=O)([O-])OC[C@H]1O[C@@H](O[C@]2(COS(=O)(=O)[O-])O[C@H](OS(=O)(=O)[O-])[C@@H](OS(=O)(=O)[O-])[C@@H]2OS(=O)(=O)[O-])[C@H](OS(=O)(=O)[O-])[C@@H](OS(=O)(=O)[O-])[C@@H]1OS(=O)(=O)[O-].[Al],inactive
22,Cc1ccc(S(=O)(=O)N2CCN(C(=O)COC(=O)c3c(C)noc3C)CC2)c(C)c1,inactive

row,Structure (SMILES),Potency
1,CCCCc1nnc(NC(=O)CSc2nc(N)cc(=O)[nH]2)s1,inactive
2,Cc1ccc(C(=O)CSc2nc(-c3ccccc3)nc3c2CCCC3)c(C)c1,inactive
3,Cn1nc(C(=O)OCC(=O)N(Cc2ccccc2)C(C)(C)C)c2ccccc2c1=O,inactive
4,O=C(Cc1cc(=O)[nH][nH]1)N/N=C/c1ccccc1[N+](=O)[O-],inactive
5,COc1ccc(N2CCN(CCNC(=O)c3nnc(Cc4c(F)cccc4Cl)o3)CC2)cc1,inactive
6,COc1ccccc1NC(=O)c1oc2ccccc2c1NC(=O)COc1ccccc1OC,inactive
7,CCC(C)Nc1oc(-c2ccc(COc3ccc(Cl)cc3)o2)nc1C#N (stereo not given),inactive
8,Cc1ccc(C)c(N2CCN(C(=O)Cn3ncc4c(=O)oc5ccc(C)cc5c43)CC2)c1,inactive
9,O=C(CCc1cn(Cc2ccc(F)cc2)c2ccccc12)NC1CCCCC1,inactive
10,COc1ccc(/C=N/N=C2/C(=O)Nc3ccccc32)cc1O,19 µM (active)
11,COC(=O)c1sc(NC(=O)c2csc3c2CCCC3)nc1C,2.39 µM (active)
12,Cc1cccc(C(=O)Nc2ccc(-c3nc4ccccc4s3)c(C)c2)c1,2.69 µM (active)
13,CSc1ccccc1C(=O)Nc1cccc(C(C)=O)c1,inactive
14,COc1cc(OC)cc(C(=O)Nc2ccc3nc(Nc4cccc(C(F)(F)F)c4)cc(C)c3c2)c1,inactive
15,Cc1c(NC(=O)Nc2ccc(F)c(Cl)c2)c(=O)n(-c2ccccc2)n1C,inactive
16,CSc1ccccc1C(=O)NCc1ccccc1,inactive
17,Cc1ccnc(NS(=O)(=O)c2ccc(NC(=O)c3oc4ccc(F)cc4c3C)cc2)n1,26.9 µM (active)
18,COc1ccc(CNC(=O)CCc2c(C)nn(-c3ccc(N4CCCC4)nn3)c2C)cc1,inactive
19,Cc1cccc(OCCNC(=O)CSc2ccc(C(F)(F)F)cc2[N+](=O)[O-])c1,inactive
20,Cc1cccc(-n2nc3c(c2NC(=O)c2cc4ccccc4o2)CS(=O)(=O)C3)c1,inactive
21,COc1ccc(/C=N/Nc2ncnc3sc4c(c23)CCCC4)cc1O,1.69 µM (active)
22,COc1ccc(-c2cn3ccc(C)cc3n2)cc1,0.19 µM (active)

row,Structure (SMILES),Potency
1,O=C(/C=C/c1cn(-c2ccccc2)nc1-c1ccc2c(c1)OCCO2)NCCCN1CCOCC1,inactive
2,O=C(COC(=O)CNC(=O)C1CCCCC1)NCc1ccccc1,inactive
3,COc1ccc(NC(=O)C(c2ccccc2)N2Cc3ccccc3C2=O)cc1 (stereo not given),inactive
4,Cc1ccc(Cn2c(CCCNC(=O)C3CCCCC3)nc3ccccc32)cc1,inactive
5,CCOC(=O)c1oc2ccc(S(=O)(=O)n3nc(-c4ccccc4OC)cc3N)cc2c1C,inactive
6,COc1ccc(CCNC(=O)CCCn2c(=O)c3ccccc3n(Cc3ccc(C)cc3)c2=O)cc1OC,inactive
7,CN(C(=O)COC(=O)c1ccc(Br)o1)c1c(N)n(Cc2ccccc2)c(=O)[nH]c1=O,inactive
8,O=C(CSc1cccc[n+]1[O-])c1ccc(Cl)cc1,inactive
9,CCCOc1ccccc1-c1nc(SCCC(=O)O)n[nH]1,inactive
10,O=C(Nc1ncccc1O)c1ccc(S(=O)(=O)N2CCCC2)cc1,inactive
11,CS(=O)(=O)N1CCN(C(=O)c2cc3ccccc3oc2=O)CC1,inactive
12,C=CCn1c(SCC(=O)Nc2ccc(NC(C)=O)cc2)nc2sc(C)c(C)c2c1=O,inactive
13,COc1ccc(C(=O)/C=C/Nc2ccccn2)cc1,0.107 µM (active)
14,CCOc1ccc(Nc2ncnc3scc(-c4ccc(OC)cc4)c23)cc1,inactive
15,O=C(CNC(=O)c1ccc(Br)o1)Nc1ccccc1,inactive
16,O=C(Nc1ccc(Cl)cc1)Nc1ccc(Oc2cccnc2)nc1,inactive
17,CCOC(=O)Cn1c(=O)n(Cc2ccc(OC)cc2)c(=O)c2cccnc21,inactive
18,COc1ccc(-c2cn3c(n2)sc2cc(C(=O)Nc4ccccc4F)ccc23)cc1,inactive
19,COc1cccc(-n2c(SCC(=O)c3c[nH]c4ccccc34)nc3ccccc3c2=O)c1,inactive
20,CCCn1nnnc1NC(=O)COc1ccc(Cl)cc1C,inactive
21,Cc1cc2nc(C)n(CCCNC(=O)Nc3ccccc3)c2cc1C,inactive
